# Only some compounds are listed: those with a hit (about 3.1% of all), similar ones and a draw of the others.
# FGF22 binding: binders of recombinant human FGF22 by thermal shift; Q9HCT0; SYPRO orange fluorescence; percent of sucrose octasulfate shift, DMSO zero; activity (Tm shift, normalised), % at 9.99 µM; actives 1.5% (n = 340,000); AID 651658;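 active = mean Tm shift, scaled 0 neutral to 100 positive control, at about 1.3% or above, every replicate too, limit read from the data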
# Target sequence (Q9HCT0 whole entry, looked up): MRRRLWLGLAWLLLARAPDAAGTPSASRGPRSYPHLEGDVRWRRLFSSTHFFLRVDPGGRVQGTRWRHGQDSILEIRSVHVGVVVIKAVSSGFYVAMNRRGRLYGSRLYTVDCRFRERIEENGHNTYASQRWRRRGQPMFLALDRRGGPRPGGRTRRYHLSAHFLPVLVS
# ERAP1 inh: ERAP1 (human) enzyme inhibition; recombinant ERAP1, Leu-AMC fluorescence, 60 min; inhibition, % at 10.7 µM; actives 0.15% (n = 340,000); AID 652197;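 active = mean replicate inhibition of at least 30%, or all replicates individually reaching that 30% level; inactive = mean below 30% and not every replicate reaching it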;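 note: 0% = neutral control wells and 100% = L-leucinethiol positive control wells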
# SIRT5 inh: inhibitors of human sirtuin-5 desuccinylase. actives 1.1% (n = 330,000). inhibition, % at 15 µM. Q9NXA8. AID 652115. Purified SirT5, succinyl-peptide AMC, trypsin-coupled fluorescence; in the data active = inhibition above about 15%
# CASP6 VEID inh: blocks human caspase-6 cleavage activity. AID 686996. P55212. inhibition, % at 12.5 µM. purified caspase-6, Z-VEID-R110 cleavage fluorescence. actives 0.53% (n = 350,000);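 active = mean inhibition across replicates at least about 35%, with every replicate also reaching that limit, limit read from the data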;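 note: 0% = median of neutral control wells and 100% = no fluorescence left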
# Target sequence (P55212 24-179 limits assumed): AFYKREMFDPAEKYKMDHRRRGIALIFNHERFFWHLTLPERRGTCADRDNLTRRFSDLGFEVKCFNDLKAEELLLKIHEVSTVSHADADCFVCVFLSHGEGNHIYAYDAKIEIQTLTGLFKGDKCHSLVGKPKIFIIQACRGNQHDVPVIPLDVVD
# Target sequence (P55212 194-293 limits assumed): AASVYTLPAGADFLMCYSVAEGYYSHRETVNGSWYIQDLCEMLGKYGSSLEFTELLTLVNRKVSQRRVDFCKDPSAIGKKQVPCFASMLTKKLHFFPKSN
# Active calls of the source: *; nt = no result given; ! = a repeat was not active.
SMILES,FGF22 binding,ERAP1 inh,SIRT5 inh,CASP6 VEID inh
CCN(CC)Cc1c(O)ccc2c(=O)c(-c3ccccc3)coc12,0,8,-11,0
O=C(c1c(O)cc(O)cc1O)C1c2c(cc(O)c3c2O[C@H](c2ccc(O)cc2)[C@@H](O)C3)OC1c1ccc(O)cc1 (stereo not given in full),1.5*,nt,nt,37*
CN(C)CCN1CCN(C2CN(C3CCCCC3)S(=O)(=O)C2)CC1 (stereo not given),0,nt,-1,-18
c1ccc(CCC2Cc3ccccc3N2)cc1 (stereo not given),0,-1,15*,0
C/C=C/c1ccc([C@H]2[C@@H](CO)N(C(C)=O)C23CN(C(=O)NC2CCCCC2)C3)cc1,0,-1,1,-3
CO[C@@H]1CN(C)C(=O)c2ccc(NC(=O)NC(C)C)cc2OC[C@H](C)N(C(=O)CC2CC2)C[C@@H]1C,0,nt,-2,nt
Cc1c(NC(=O)COC(=O)C2(c3ccccc3F)CCCC2)c(=O)n(-c2ccccc2)n1C,43*,2,-6,-6
CCOc1ccc(CCN2C(=O)C(=O)N([C@@H](Cc3ccccc3)CN3CCC[C@@H]3CN3C(=O)C(=O)NC[C@@H]3Cc3ccc(O)cc3)C[C@@H]2Cc2ccccc2)cc1,0,-1,38*,4
COCC(=O)N(C[C@@H]1N[C@@H](CO)[C@@H]1c1ccc(C2=CCCCC2)cc1)C(C)C,0,1,0,-1
Cc1cc(C)nc(N/N=C/c2sccc2C)n1,1,3,20*,5
Cc1ccc(S(=O)(=O)N[C@H]2C=C[C@H](CC(=O)NCc3ccc(Cl)c(Cl)c3)O[C@H]2CO)cc1,0,0,-2,0
COc1ccc(-c2ccc3c(c2)[C@@H]2[C@@H](CCN2S(=O)(=O)c2ccccc2F)[C@@H](CO)N3)cc1,0,nt,nt,nt
C[C@H]1CN([C@@H](C)CO)C(=O)Cc2cc(NS(=O)(=O)c3cn(C)cn3)ccc2O[C@H]1CN(C)C(=O)Nc1cccc2ccccc12,0,1,-3,2
O=C(O)c1cccc(NC(=O)c2ccccc2NC(=O)c2ccco2)c1,0,nt,nt,-2
CN(C)c1ccc(C(=O)c2ccccc2C(=O)O)cc1[N+](=O)[O-],0,-3,28*,2
O=C(CSc1nc2ccccc2c(=O)[nH]1)Nc1ccc(N2CCOCC2)cc1,0,-1,-1,58*
CC(C)NC(=O)Nc1ccc2c(c1)C(=O)N([C@H](C)CO)C[C@H](C)[C@H](CN(C)S(=O)(=O)c1cn(C)cn1)O2,0,2,2,0
COc1ccc2c3c([nH]c2c1)[C@H](CO)N(Cc1ccccc1)CC31CCN(C(=O)Nc2cccc(F)c2)CC1,0,-1,0,-2
COCCN(C(=O)CSc1nnc(-c2cccc(C)c2)n1C)c1c(N)n(Cc2ccccc2)c(=O)[nH]c1=O,0,-3,-1,7
OCc1ccccc1-c1nc(NCc2ccccc2)nc2ccsc12,0,-2,8,42*
Cc1cc(-c2nnc(SCC(=O)c3ccc4c(c3)OCCO4)o2)no1,44*,-1,3,0
CC[N+](CC)(CCCCS(=O)(=O)[O-])CCNP1(=O)C=C(c2ccccc2)OC(c2ccccc2)=C1,44*,-7,-4,-4
CCc1ccc(OCC(=O)NNC(=O)c2cc3ccccc3o2)cc1,nt,-1,-3,4
COc1ccccc1-c1ccc2c(c1)O[C@H](CN(C)C(=O)Nc1cccc(F)c1)[C@H](C)CN([C@H](C)CO)S2(=O)=O,1,0,4,2
COc1ccc(S(=O)(=O)Nc2ccc3c(c2)C(=O)N([C@@H](C)CO)C[C@@H](C)[C@@H](CN(C)S(=O)(=O)c2ccc(C)cc2)OCCCC[C@@H](C)O3)cc1,0,1,6,-1
SMILES,FGF22 binding,ERAP1 inh,SIRT5 inh,CASP6 VEID inh
CCN(CC)Cc1c(O)ccc2cc(-c3nc4ccccc4n3C)c(=O)oc12,0,91*,-110,6
COc1ccc(S(=O)(=O)Nc2ccc3c(c2)C(=O)N([C@H](C)CO)C[C@H](C)[C@H](CN(C)C(=O)Nc2ccc4c(c2)OCO4)OCCCC[C@H](C)O3)cc1,0,0,17*,-1
C[C@H](CO)N1C[C@H](C)[C@H](CN(C)C(=O)C2CC2)Oc2ncc(-c3ccc(C(=O)N(C)C)cc3)cc2C1=O,0,0,7,-3
O=C(C1CC1)N1CC(=O)N2[C@H](C1)[C@@H](c1ccc(C#CCc3ccccc3)cc1)[C@@H]2CO,nt,0,-3,3
CS(=O)(=O)N(CC(=O)N1CCCC1)c1cccc(F)c1,0,2,101*,-2
C(=C\c1ccc(C2[C@H]3CNC[C@@H]2N3Cc2cncnc2)cc1)/c1ccccc1 (stereo not given in full),0,nt,nt,nt
CCCCCCCNC(=O)C1(CC2CC(c3ccccc3)=NO2)CCN(C(=O)OC(C)(C)C)CC1 (stereo not given),0,-1,17*,-4
COC(=O)c1cc(C(=O)OC)[nH]n1,0,6,16*,-1
C[C@@H]1CN([C@@H](C)CO)C(=O)Cc2cc(NC(=O)c3ccncc3)ccc2O[C@@H]1CN(C)C(=O)Nc1cccc2ccccc12,0,-3,nt,11
Cc1cc(OCc2cc(C(=O)NC(C)c3c(C)nn(C)c3C)no2)cc(C)c1Cl (stereo not given),0,0,18*,3
C[C@@H]1CN([C@H](C)CO)S(=O)(=O)c2ccc(C#Cc3cccc(F)c3)cc2O[C@@H]1CN(C)S(=O)(=O)c1ccccc1F,0,1,18*,0
C[C@H]1CN([C@@H](C)CO)C(=O)CCCn2nncc2CO[C@@H]1CN(C)S(=O)(=O)c1ccc(C#N)cc1,-1,1,-2,2
O=C(C1CCCO1)N1CCN(C(=S)Nc2ccc(F)cc2)CC1 (stereo not given),0,1,-4,-1
COCc1cc(C)nc(SCc2nc3ccccc3c(=O)[nH]2)c1C#N,43*,0,-3,1
CCOC(=O)[C@@H]1[C@H]2COc3cc(OC)ccc3[C@H]2N2C(=O)N(c3cccc(F)c3)C(=O)[C@]12C,0,0,nt,51*
COc1cccc(-c2cnc3c(c2)C(=O)N([C@H](C)CO)C[C@@H](C)[C@H](CN(C)Cc2ccc(C(=O)O)cc2)O3)c1,0,-13,-8,-1
CC(=O)NC[C@H]1[C@@H](c2ccc(C3=CCCC3)cc2)[C@@H](CO)N1C(=O)C1CC1,nt,0,-1,0
COc1ccc(CN(C(=O)c2ccc(CN3CCOCC3)o2)C(C(=O)NCC2CCCO2)c2ccc(F)cc2)cc1 (stereo not given),0,-4,-1,4

# High-throughput results: PubChem BioAssay, Broad Institute
